Experimental data reported in the supplement of paper PMC10849652.
Targets with a hit are over-represented here; the source holds about 8,800 in all. About 0.5% of all pairs of compound and target were hits. A number with no mark means an inactive call.

Legend:
Experiment in all cases: log2 fold change, soluble protein after heating vs DMSO (PISA); higher = thermal stabilisation; K562 lysate, 10 uM; active = over 0.2 and 3.5 SD of the protein, either way, in both replicates (recomputed)
[1] = compound: CN1CC[C@H](c2c(O)cc(O)c3c(=O)cc(-c4ccccc4Cl)oc23)[C@H](O)C1 [alvocidib]
Summary of the method: (§1)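 The values are log-two fold changes in thermal stability compared with solvent controls and come from duplicates. They were obtained by TMTpro 16plex LC-MS/MS, with channel sums equalised, on the supernatant after 21,000xg for 90 min. That supernatant came from crude K562 extract at 1 mg/mL protein treated with 10 μM compound for 30 min, heated for 3 min across 48°C-58°C, pooled and brought to 0.5% NP-40 at 4°C.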

[2] = compound: CN1CCc2c(c3ccccc3n2Cc2ccc(C(=O)NO)cc2)C1 [Tubastatin A]
Summary of the method: as §1

[3] = compound: CNC(=O)C1=CC=CC=C1NC2=NC(=NC=C2Cl)NC3=C(C=C(C=C3)N4CCOCC4)OC
Summary of the method: as §1

[4] = compound: CNC(=O)c1ccc(Nc2ncc(C(F)(F)F)c(NCc3nccnc3N(C)S(C)(=O)=O)n2)cc1 [defactinib]
Summary of the method: as §1

[5] = compound: CNc1nc(-c2ccc3c(N)n[nH]c3c2)cc(N2C[C@@H](C(=O)NC3CCCCC3)CC[C@H]2C)n1
Summary of the method: as §1

[6] = compound: COC(=O)N[C@@H](C)CNc1nccc(-c2cn(C(C)C)nc2-c2cc(Cl)cc(NS(C)(=O)=O)c2F)n1 [encorafenib]
Summary of the method: as §1

[7] = compound: COC(=O)[C@H](CCSC)NC(=O)C1=C(C=C(C=C1)NC[C@H](CS)N)C2=CC=CC=C2
Summary of the method: as §1

[8] = compound: COc1cc(Nc2ncc3c(n2)-c2ccc(Cl)cc2C(c2c(F)cccc2OC)=NC3)ccc1C(=O)O [alisertib]
Summary of the method: as §1

[9] = compound: COc1cc2nc(-c3cc(F)ccc3O)nc(N[C@@H]3CNC[C@H]3C(C)(C)O)c2cc1OC
Summary of the method: as §1

[10] = compound: COc1cc2ncnc(Nc3ccc(F)c(Cl)c3)c2cc1OCCCN1CCOCC1 [gefitinib]
Summary of the method: as §1

[11] = compound: CS(=O)(=O)CCNCc1ccc(-c2ccc3ncnc(Nc4ccc(OCc5cccc(F)c5)c(Cl)c4)c3c2)o1 [lapatinib]
Summary of the method: as §1

[12] = compound: CS(=O)(=O)N1CCN(Cc2cc3nc(-c4cccc5[nH]ncc45)nc(N4CCOCC4)c3s2)CC1 [pictilisib]
Summary of the method: as §1

[13] = compound: C[C@@H](Oc1cc(-c2cnn(C3CCNCC3)c2)cnc1N)c1c(Cl)ccc(F)c1Cl [crizotinib]
Summary of the method: as §1

[14] = compound: C[C@H](C1=CC=C(C=C1)C(=O)NC2=C3C=CNC3=NC=C2)N
Summary of the method: as §1

[15] = compound: C[C@H](Nc1ncnc2nc[nH]c12)c1cc2cccc(Cl)c2c(=O)n1-c1ccccc1 [duvelisib]
Summary of the method: as §1

[16] = compound: Cc1cc(Nc2cc(CN3CCOCC3)c3nc(C)c(Cc4ccc(Cl)cc4F)n3n2)n[nH]1 [gandotinib]
Summary of the method: as §1

[17] = compound: Cc1cc(Nc2cc(N3CCN(C)CC3)nc(Sc3ccc(NC(=O)C4CC4)cc3)n2)n[nH]1 [tozasertib]
Summary of the method: as §1

[18] = compound: Cc1ccc(-n2nc(C(C)(C)C)cc2NC(=O)Nc2ccc(OCCN3CCOCC3)c3ccccc23)cc1 [doramapimod]
Summary of the method: as §1

[19] = compound: Cc1ccc(NC(=O)c2ccc(CN3CC[C@H](N(C)C)C3)c(C(F)(F)F)c2)cc1Nc1nccc(-c2cncnc2)n1 [bafetinib]
Summary of the method: as §1

[20] = compound: Cc1cccc(CC(=O)N2CCc3c2ccc(-c2cn(C)c4ncnc(N)c24)c3F)n1
Summary of the method: as §1

Chain of UniProt Q8IV48 (Q8IV48 whole entry, looked up): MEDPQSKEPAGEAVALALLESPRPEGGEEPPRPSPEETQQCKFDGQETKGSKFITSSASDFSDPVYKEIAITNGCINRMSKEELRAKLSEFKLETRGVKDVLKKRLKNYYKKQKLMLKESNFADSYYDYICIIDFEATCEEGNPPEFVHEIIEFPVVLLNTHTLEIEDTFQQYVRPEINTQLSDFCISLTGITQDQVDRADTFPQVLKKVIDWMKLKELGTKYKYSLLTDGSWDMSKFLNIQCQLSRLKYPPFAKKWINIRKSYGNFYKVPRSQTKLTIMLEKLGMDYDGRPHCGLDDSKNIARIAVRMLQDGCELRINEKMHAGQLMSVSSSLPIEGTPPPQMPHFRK
Chain of UniProt Q9GZT9 (Q9GZT9 whole entry, looked up): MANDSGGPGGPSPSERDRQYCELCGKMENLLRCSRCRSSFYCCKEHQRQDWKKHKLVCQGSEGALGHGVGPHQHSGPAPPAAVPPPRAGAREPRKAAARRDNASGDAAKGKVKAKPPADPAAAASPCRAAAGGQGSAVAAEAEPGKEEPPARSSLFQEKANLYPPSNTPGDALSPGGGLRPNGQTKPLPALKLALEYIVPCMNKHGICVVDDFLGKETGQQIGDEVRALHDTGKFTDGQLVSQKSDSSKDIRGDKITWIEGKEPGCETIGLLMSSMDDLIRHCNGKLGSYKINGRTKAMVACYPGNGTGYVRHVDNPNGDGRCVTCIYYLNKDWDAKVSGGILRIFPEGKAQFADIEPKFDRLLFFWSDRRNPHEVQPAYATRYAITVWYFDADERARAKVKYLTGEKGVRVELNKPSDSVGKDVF
Chain of UniProt P11474 (P11474 whole entry, looked up): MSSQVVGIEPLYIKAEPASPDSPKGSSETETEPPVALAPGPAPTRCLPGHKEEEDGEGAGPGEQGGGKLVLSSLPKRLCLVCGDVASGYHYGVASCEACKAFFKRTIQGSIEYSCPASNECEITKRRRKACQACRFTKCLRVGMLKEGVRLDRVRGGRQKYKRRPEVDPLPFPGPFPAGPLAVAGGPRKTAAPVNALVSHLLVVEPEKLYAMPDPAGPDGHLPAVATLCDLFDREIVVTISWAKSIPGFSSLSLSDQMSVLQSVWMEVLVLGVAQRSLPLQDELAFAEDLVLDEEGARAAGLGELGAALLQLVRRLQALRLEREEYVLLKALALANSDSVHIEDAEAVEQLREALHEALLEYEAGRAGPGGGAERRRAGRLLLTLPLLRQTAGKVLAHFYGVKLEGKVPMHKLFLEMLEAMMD
Chain of UniProt Q96I24 (Q96I24 whole entry, looked up): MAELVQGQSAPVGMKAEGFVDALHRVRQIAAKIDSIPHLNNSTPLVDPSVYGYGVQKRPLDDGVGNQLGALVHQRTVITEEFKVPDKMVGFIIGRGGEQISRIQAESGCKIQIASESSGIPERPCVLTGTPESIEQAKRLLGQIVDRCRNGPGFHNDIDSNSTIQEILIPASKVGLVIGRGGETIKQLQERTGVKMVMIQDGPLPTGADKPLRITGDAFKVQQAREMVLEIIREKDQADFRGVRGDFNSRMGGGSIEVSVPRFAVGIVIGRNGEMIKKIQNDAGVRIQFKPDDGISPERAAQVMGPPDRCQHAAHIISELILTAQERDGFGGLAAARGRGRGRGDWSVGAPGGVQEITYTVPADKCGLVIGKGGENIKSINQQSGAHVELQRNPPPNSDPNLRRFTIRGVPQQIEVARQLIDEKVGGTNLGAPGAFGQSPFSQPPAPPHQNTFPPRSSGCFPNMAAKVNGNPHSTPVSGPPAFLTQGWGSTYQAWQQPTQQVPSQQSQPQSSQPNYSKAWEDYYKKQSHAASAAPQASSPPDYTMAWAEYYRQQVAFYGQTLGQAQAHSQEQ
Chain of UniProt Q9UJ14 (Q9UJ14 whole entry, looked up): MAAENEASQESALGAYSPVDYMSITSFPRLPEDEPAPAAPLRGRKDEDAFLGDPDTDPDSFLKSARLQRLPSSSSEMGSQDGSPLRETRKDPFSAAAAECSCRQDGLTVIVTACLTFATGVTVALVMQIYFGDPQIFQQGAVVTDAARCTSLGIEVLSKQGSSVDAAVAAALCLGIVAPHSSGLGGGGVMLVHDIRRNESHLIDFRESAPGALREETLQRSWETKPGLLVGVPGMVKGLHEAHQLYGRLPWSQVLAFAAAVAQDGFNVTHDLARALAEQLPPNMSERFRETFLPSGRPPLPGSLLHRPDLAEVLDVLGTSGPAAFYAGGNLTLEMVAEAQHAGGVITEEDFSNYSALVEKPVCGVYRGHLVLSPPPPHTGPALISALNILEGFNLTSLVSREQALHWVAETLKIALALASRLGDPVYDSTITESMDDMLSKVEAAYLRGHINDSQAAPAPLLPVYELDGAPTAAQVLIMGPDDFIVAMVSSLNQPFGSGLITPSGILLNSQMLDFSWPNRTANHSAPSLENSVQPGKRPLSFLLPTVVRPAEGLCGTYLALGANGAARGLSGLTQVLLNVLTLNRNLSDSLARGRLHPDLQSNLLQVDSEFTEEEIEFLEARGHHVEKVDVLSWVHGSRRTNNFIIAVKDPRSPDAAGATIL
Chain of UniProt O95571 (O95571 whole entry, looked up): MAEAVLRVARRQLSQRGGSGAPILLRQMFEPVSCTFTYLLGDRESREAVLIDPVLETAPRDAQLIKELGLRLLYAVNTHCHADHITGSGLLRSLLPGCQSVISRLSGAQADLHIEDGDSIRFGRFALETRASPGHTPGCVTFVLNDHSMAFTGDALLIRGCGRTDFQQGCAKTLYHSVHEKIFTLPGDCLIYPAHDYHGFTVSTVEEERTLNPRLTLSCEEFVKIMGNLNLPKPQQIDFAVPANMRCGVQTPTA
Chain of UniProt Q96G46 (Q96G46 whole entry, looked up): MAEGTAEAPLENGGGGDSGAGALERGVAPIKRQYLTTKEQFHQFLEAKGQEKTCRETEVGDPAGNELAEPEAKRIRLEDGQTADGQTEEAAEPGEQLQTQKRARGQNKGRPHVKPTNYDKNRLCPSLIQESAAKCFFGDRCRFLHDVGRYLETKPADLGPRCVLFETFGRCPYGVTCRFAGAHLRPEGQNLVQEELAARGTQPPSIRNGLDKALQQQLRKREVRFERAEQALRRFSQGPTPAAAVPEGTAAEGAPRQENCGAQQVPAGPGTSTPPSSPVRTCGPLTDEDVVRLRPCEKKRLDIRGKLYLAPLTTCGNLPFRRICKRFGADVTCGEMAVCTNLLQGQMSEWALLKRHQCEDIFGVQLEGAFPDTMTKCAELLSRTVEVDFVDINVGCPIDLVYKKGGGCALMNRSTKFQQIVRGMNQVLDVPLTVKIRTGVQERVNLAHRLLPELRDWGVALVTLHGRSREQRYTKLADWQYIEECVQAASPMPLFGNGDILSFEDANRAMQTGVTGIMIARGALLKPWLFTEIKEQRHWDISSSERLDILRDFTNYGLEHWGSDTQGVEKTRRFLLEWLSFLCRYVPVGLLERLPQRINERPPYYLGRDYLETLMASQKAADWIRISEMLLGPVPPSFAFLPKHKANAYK
Chain of UniProt P02792 (P02792 whole entry, looked up): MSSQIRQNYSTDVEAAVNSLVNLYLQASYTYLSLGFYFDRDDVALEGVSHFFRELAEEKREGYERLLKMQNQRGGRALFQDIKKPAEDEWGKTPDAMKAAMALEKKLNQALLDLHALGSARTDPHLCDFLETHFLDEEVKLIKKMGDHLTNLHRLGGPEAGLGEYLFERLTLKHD
Chain of UniProt Q8N5C7 (Q8N5C7 whole entry, looked up): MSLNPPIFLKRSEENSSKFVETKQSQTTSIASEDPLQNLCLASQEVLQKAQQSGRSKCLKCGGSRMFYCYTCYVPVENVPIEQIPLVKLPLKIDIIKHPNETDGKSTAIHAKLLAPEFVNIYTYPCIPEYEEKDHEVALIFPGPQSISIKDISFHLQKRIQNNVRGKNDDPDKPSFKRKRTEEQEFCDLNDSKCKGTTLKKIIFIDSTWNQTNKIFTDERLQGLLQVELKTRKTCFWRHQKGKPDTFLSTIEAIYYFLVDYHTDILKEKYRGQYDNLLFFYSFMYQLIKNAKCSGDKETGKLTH
Chain of UniProt P0DPD7 (P0DPD7 whole entry, looked up): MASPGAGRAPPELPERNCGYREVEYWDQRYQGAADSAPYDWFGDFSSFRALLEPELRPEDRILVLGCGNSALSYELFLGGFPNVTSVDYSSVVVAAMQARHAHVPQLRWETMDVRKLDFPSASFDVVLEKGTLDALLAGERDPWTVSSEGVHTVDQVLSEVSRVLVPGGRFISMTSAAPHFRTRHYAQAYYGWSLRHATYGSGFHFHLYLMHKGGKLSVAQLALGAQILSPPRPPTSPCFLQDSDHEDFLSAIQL
Chain of UniProt Q9NSD9 (Q9NSD9 whole entry, looked up): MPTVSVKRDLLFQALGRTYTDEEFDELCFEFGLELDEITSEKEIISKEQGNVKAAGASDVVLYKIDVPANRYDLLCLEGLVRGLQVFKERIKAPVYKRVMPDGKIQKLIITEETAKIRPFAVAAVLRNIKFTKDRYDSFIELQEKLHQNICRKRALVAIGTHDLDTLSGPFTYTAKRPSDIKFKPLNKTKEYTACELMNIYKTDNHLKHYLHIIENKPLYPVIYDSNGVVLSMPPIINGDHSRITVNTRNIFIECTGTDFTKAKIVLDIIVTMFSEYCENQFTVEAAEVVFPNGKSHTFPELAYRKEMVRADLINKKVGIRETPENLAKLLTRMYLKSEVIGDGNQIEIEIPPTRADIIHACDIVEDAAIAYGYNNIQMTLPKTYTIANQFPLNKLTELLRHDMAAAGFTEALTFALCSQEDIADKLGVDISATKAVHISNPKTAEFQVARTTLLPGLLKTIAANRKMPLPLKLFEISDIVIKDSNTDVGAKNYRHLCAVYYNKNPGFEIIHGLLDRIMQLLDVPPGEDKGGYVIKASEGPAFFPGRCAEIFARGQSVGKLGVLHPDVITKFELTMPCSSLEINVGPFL
Chain of UniProt P23919 (P23919 whole entry, looked up): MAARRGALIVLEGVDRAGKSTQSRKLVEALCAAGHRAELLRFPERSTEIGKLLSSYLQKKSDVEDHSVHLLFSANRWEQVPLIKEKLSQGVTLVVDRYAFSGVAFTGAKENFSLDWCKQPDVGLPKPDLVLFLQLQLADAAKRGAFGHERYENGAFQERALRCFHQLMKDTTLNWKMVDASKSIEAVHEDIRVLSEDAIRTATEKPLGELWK

Target	log2 fold change [1]	log2 fold change [2]	log2 fold change [3]	log2 fold change [4]	log2 fold change [5]	log2 fold change [6]	log2 fold change [7]	log2 fold change [8]	log2 fold change [9]	log2 fold change [10]	log2 fold change [11]	log2 fold change [12]	log2 fold change [13]	log2 fold change [14]	log2 fold change [15]	log2 fold change [16]	log2 fold change [17]	log2 fold change [18]	log2 fold change [19]	log2 fold change [20]
EEF1AKMT4 (UniProt P0DPD7)	-0.029	-0.027	0.074	0.03	0.188	0.042	0.012	0.037	0.068	0.004	-0.052	0.009	-0.012	-0.046	-0.038	0.067	-0.072	-0.038	-0.171	0.193
GGT7 (UniProt Q9UJ14)	-0.013	0.076	0.008	0.066	0.079	0.078	-0.065	-0.015	0.044	0.055	-0.024	-0.007	0.01	0.068	0.011	0.033	-0.03	-0.054	-0.09	0.042
ERI1 (UniProt Q8IV48)	0.008	0	0.026	0.004	-0.021	0.025	0.118	-0.015	-0.02	-0.007	0.037	-0.079	-0.017	0.047	-0.022	-0.123	-0.015	0.015	0.04	-0.051
FARSB (UniProt Q9NSD9)	0.003	-0.056	-0.012	-0.014	-0.012	-0.029	0.067	0.002	0.005	-0.013	0.003	-0.014	-0.033	0.007	0.021	-0.053	-0.014	0.033	-0.005	-0.001
DTWD1 (UniProt Q8N5C7)	0.041	-0.028	0.011	-0.032	0.01	-0.044	-0.046	0	0.005	-0.006	-0.049	-0.049	0	0.015	0.06	-0.07	-0.075	0.035	0.002	0.092
ESRRA (UniProt P11474)	0.167	-0.169	0.033	-0.086	-0.04	0.048	-0.072	-0.045	-0.029	0.07	0.026	-0.049	-0.025	0.444 (active)	0.088	-0.115	0.088	-0.028	0.052	-0.149
EXOC3 (UniProt O60645)	0.011	-0.063	0.009	0.031	-0.037	0.001	0.07	0.032	-0.023	-0.001	-0.037	-0.033	-0.133	0.016	-0.039	-0.098	0.019	0.041	-0.094	0.019
ESYT2 (UniProt H7BXI1)	0.02	0.038	-0.02	0.001	-0.072	0.053	-0.1	-0.003	0.029	-0.006	-0.008	0.01	-0.039	0.089	0.018	-0.073	0.063	0.018	-0.115	0.002
DUS3L (UniProt Q96G46)	0.076	-0.065	-0.012	-0.023	0.001	0.091	-0.024	-0.02	0.036	-0.005	-0.009	-0.02	-0.027	0.202	-0.022	-0.081	0.009	-0.018	0.093	-0.097
FREM2 (UniProt Q5SZK8)	-0.114	0.068	-0.034	-0.005	-0.038	0.031	-0.022	0.098	-0.013	0.164	-0.077	0.046	-0.095	-0.318 (active)	0.06	0.172	0.104	0.07	-0.135	0.218
FTL (UniProt P02792)	0.013	0.187	-0.04	0.15	-0.097	0.145	-0.076	0.067	0.007	-0.024	-0.072	-0.027	-0.066	-0.022	-0.001	0.068	0.008	-0.024	-0.052	-0.018
ETHE1 (UniProt O95571)	-0.076	0.035	-0.014	-0.008	-0.021	0.008	0.037	0.094	0.022	-0.14	0.049	-0.049	-0.022	-0.034	-0.011	0.016	-0.06	0.005	0.038	0.018
FUBP3 (UniProt Q96I24)	0.008	-0.101	-0.033	0.005	-0.05	0.065	-0.146	0.048	0.001	-0.033	0.02	-0.109	0.005	0.036	-0.022	0.019	0.033	-0.034	-0.055	-0.05
DTYMK (UniProt P23919)	0.037	-0.095	0.01	-0.006	0.04	-0.061	0.283 (active)	0.009	-0.007	-0.011	0.026	-0.003	-0.042	0.055	0.023	-0.135	0.01	0.045	0.007	-0.029
EGLN1 (UniProt Q9GZT9)	-0.017	-0.088	0.025	0.033	-0.026	0	0.091	0.009	0.022	-0.003	-0.075	0.031	-0.018	0.037	0.199	-0.036	0.034	0.006	0.001	-0.055
